# Source: paper PMC7862700, “An all-to-all approach to the identification of sequence-specific readers for epigenetic DNA modifications on cytosine”
# Tests used:
# Assay in all cases: DAPPL (digital affinity profiling via proximity ligation, sequencing); 10 mM Tris-HCl pH 7.5, 50 mM NaCl, 1 mM DTT, 4% glycerol, room temperature, 30 min; GST-TFs on glutathione beads, 16-mer random dsDNA library, 0.1% formaldehyde crosslink after washing; high values mean tight binding
# [1] = biological target: T1, FEV (Homo sapiens, UniProt Q99581 1-238); details: protein: recombinant; tags: N-terminal GST; dsDNA, one strand shown
# T1 sequence: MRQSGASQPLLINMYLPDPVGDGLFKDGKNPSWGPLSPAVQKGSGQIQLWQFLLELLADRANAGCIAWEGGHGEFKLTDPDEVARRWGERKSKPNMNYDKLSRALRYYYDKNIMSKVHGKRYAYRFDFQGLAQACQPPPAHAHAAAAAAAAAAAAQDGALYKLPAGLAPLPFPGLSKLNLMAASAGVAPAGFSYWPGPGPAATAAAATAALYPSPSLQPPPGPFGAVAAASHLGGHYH
# Method in brief: (§1)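 After expression in yeast as GST fusions, human transcription factors were bound to glutathione beads, DNA-barcoded and mixed with a tag-only sample. The pools were incubated with 200 nmole of a 16-mer random double-stranded DNA library in Tris/NaCl/DTT/glycerol buffer (30 min, room temperature), washed and crosslinked with 0.1% formaldehyde. Proximity ligation with BsaI/T4 ligase ran for 1 h at 37 °C, before PCR amplification and sequencing on an Illumina NextSeq500. Binding signal is a hexamer's read frequency for a factor divided by its frequency for the tag-only sample.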
# [2] = biological target: ETV5 (Homo sapiens, UniProt P41161 1-510); details: protein: recombinant; tags: N-terminal GST; dsDNA, one strand shown
# Sequence of ETV5 (P41161 whole entry): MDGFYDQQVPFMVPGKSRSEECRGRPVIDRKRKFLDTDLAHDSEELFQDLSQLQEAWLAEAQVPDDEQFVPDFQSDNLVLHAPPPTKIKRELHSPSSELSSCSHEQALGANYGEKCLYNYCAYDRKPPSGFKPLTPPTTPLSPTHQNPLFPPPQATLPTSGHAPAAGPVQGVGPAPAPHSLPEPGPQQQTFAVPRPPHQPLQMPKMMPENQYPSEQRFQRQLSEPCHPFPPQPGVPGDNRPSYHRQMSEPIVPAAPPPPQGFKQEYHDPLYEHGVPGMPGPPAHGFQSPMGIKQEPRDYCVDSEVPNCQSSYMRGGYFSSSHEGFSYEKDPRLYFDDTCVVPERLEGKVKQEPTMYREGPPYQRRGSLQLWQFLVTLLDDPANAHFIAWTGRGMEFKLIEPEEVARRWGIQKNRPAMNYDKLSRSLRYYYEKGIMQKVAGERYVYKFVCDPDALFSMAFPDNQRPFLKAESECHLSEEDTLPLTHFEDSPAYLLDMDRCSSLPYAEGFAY
# Method in brief: as §1
# [3] = biological target: HSF1 (Homo sapiens, UniProt Q00613 1-529); details: protein: recombinant; tags: N-terminal GST; chain copies: 3; dsDNA, one strand shown
# Sequence of HSF1 (Q00613 whole entry): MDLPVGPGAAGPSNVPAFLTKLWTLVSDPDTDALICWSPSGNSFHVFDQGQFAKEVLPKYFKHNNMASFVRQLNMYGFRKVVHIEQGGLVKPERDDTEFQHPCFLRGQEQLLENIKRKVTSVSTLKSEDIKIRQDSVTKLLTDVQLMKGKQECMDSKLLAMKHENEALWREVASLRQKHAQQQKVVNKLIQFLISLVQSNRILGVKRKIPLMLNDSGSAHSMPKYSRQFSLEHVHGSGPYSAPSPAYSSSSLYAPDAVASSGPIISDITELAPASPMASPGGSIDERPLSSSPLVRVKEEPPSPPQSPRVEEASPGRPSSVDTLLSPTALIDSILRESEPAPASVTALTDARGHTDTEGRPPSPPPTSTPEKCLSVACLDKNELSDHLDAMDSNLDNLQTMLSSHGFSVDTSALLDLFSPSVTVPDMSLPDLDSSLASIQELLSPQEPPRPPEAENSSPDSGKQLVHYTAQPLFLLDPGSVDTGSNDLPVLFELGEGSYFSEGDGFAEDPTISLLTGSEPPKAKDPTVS
# Method in brief: as §1
# [4] = biological target: T2, SPIC (Homo sapiens, UniProt Q8N5J4 1-248); details: protein: recombinant; tags: N-terminal GST; dsDNA, one strand shown
# T2 sequence: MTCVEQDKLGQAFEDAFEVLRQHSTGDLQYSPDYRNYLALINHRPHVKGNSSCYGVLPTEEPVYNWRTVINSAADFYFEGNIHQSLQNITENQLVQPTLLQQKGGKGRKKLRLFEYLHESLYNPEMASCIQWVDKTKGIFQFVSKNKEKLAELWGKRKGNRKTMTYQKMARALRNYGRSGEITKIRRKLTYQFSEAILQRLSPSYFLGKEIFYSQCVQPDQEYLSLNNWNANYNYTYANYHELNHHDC
# Method in brief: as §1
# [5] = biological target: ELF4 (Homo sapiens, UniProt Q99607 1-663); details: protein: recombinant; tags: N-terminal GST; dsDNA, one strand shown
# Sequence of ELF4 (Q99607 whole entry): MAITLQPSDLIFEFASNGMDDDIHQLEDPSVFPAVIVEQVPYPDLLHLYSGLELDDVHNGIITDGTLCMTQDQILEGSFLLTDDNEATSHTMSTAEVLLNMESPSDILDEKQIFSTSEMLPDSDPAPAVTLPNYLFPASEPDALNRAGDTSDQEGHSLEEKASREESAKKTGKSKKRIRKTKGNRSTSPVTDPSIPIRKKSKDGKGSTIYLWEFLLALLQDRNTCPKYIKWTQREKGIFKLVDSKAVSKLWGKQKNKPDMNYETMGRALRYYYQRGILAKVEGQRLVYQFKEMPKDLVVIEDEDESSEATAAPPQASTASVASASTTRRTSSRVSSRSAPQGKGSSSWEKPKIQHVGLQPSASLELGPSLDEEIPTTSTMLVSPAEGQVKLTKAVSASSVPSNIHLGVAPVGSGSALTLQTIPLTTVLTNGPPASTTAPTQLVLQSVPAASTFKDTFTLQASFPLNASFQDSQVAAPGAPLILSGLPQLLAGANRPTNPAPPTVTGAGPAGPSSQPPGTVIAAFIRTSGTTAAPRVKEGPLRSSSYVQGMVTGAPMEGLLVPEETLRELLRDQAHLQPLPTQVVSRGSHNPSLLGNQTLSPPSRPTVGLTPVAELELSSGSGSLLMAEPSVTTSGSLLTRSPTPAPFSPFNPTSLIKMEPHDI
# Method in brief: as §1
# [6] = biological target: T3, ELK4 (Homo sapiens, UniProt P28324-2 1-405); details: protein: recombinant; tags: N-terminal GST; dsDNA, one strand shown
# T3 sequence: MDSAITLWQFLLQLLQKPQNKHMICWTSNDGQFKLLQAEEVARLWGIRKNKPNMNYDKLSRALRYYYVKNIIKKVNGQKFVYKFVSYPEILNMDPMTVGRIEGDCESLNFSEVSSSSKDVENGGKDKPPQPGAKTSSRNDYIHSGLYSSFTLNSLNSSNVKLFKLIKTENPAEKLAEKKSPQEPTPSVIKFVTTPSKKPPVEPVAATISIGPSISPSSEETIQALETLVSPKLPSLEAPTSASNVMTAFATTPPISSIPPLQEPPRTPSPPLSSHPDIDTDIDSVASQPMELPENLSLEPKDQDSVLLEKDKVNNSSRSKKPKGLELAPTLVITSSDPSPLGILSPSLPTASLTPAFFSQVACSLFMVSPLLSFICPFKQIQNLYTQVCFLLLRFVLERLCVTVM
# Method in brief: as §1
# [7] = biological target: T4, ETV2 (Homo sapiens, UniProt O00321 1-342); details: protein: recombinant; tags: N-terminal GST; dsDNA, one strand shown
# T4 sequence: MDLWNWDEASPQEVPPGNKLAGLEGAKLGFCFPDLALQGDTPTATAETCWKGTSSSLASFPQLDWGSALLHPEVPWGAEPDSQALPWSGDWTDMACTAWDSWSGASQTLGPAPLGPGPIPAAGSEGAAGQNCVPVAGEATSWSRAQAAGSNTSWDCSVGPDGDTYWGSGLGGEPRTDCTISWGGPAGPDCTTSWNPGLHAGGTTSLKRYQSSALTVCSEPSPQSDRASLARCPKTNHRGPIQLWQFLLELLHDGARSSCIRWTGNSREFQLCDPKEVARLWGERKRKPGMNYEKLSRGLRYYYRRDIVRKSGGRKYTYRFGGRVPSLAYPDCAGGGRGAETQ
# Method in brief: as §1
# [8] = biological target: T5, ELF3 (Homo sapiens, UniProt P78545 1-371); details: protein: recombinant; tags: N-terminal GST; dsDNA, one strand shown
# T5 sequence: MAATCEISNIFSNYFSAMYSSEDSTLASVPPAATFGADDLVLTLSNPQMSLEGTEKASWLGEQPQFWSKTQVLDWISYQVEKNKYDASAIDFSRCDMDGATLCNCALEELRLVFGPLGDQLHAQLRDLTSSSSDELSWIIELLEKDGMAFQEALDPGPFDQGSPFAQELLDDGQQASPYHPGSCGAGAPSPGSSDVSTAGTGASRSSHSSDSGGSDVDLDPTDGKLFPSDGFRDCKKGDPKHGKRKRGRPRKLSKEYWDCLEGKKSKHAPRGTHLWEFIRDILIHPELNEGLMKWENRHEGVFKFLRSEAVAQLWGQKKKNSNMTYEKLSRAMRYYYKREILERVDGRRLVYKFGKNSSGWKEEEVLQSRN
# Method in brief: as §1
# [9] = biological target: CRX (Homo sapiens, UniProt O43186 1-299); details: protein: recombinant; tags: N-terminal GST; dsDNA, one strand shown
# Sequence of CRX (O43186 whole entry): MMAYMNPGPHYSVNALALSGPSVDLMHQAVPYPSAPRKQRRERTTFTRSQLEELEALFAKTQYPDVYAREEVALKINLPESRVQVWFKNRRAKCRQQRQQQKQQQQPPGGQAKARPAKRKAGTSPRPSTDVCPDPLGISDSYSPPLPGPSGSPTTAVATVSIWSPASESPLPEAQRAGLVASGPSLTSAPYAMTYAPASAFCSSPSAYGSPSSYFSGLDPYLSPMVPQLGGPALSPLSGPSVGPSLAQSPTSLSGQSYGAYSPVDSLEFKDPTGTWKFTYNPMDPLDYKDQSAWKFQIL
# Method in brief: as §1
# [10] = biological target: ETV1 (Homo sapiens, UniProt P50549 1-477); details: protein: recombinant; tags: N-terminal GST; dsDNA, one strand shown
# Sequence of ETV1 (P50549 whole entry): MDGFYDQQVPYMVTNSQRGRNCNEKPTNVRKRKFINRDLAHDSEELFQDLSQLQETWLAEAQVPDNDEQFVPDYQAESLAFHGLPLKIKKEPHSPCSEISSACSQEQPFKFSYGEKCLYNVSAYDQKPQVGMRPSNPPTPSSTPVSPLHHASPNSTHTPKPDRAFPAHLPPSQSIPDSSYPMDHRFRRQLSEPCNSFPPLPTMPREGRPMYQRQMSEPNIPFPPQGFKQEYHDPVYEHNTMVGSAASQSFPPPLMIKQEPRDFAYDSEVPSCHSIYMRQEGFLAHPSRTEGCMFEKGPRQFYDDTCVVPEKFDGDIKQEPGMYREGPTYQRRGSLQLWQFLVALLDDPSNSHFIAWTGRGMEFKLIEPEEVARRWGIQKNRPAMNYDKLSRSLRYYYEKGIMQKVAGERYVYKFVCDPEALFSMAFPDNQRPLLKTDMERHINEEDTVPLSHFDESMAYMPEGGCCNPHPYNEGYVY
# Method in brief: as §1
# [11] = biological target: T6, ERF (Homo sapiens, UniProt P50548 1-548); details: protein: recombinant; tags: N-terminal GST; dsDNA, one strand shown
# T6 sequence: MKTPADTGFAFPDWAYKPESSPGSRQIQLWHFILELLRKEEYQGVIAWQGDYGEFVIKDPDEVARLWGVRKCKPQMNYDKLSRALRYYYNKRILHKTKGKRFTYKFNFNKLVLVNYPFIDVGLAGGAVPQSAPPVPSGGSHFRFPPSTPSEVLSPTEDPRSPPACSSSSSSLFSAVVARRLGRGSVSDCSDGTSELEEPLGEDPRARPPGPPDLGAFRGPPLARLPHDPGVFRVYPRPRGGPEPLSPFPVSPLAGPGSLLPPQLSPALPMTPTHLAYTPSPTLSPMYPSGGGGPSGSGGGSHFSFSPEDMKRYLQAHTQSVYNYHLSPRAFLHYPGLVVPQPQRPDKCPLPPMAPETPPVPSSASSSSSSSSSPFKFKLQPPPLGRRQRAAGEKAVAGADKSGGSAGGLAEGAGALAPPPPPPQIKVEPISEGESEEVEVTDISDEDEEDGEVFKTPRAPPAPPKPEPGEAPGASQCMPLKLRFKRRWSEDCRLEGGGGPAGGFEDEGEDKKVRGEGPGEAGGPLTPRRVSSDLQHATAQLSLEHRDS
# Method in brief: as §1
# [12] = biological target: T7, ETV3L (Homo sapiens, UniProt Q6ZN32 1-361); details: protein: recombinant; tags: N-terminal GST; dsDNA, one strand shown
# T7 sequence: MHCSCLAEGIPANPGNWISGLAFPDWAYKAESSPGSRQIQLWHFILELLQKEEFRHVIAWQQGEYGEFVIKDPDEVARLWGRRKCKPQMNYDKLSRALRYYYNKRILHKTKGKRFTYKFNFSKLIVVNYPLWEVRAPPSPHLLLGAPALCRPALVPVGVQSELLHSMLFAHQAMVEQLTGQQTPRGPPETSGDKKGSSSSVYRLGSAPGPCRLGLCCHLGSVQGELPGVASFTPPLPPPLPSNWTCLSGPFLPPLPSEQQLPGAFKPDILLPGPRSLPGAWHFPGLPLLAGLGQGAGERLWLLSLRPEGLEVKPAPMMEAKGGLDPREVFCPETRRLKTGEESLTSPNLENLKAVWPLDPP
# Method in brief: as §1
# [13] = biological target: T8, ETS2 (Homo sapiens, UniProt P15036 1-469); details: protein: recombinant; tags: N-terminal GST; dsDNA, one strand shown
# T8 sequence: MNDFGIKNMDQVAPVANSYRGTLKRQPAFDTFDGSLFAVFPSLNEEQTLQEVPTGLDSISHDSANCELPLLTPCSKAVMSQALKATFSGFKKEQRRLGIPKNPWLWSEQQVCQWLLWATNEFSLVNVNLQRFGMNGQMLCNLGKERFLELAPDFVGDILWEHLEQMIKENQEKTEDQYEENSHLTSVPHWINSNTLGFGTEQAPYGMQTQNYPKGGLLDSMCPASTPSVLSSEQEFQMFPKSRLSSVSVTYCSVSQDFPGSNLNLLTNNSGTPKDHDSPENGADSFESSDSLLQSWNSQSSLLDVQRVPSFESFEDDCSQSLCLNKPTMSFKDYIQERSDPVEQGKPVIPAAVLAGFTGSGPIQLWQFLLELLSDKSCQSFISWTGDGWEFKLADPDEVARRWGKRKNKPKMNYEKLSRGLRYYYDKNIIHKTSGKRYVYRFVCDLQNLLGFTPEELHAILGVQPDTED
# Method in brief: as §1
# [14] = biological target: T9, SPDEF (Homo sapiens, UniProt O95238 1-335); details: protein: recombinant; tags: N-terminal GST; dsDNA, one strand shown
# T9 sequence: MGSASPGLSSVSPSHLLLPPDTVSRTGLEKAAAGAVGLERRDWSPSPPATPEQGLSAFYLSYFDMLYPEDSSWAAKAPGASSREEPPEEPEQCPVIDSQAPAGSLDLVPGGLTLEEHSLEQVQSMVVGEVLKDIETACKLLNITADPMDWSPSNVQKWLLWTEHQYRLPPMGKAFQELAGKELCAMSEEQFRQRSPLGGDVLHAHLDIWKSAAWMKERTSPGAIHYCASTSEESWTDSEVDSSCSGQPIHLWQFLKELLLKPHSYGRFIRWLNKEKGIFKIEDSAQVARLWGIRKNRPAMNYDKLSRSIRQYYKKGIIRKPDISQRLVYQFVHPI
# Method in brief: as §1
# [15] = biological target: T10, ETV7 (Homo sapiens, UniProt Q9Y603 1-341); details: protein: recombinant; tags: N-terminal GST; dsDNA, one strand shown
# T10 sequence: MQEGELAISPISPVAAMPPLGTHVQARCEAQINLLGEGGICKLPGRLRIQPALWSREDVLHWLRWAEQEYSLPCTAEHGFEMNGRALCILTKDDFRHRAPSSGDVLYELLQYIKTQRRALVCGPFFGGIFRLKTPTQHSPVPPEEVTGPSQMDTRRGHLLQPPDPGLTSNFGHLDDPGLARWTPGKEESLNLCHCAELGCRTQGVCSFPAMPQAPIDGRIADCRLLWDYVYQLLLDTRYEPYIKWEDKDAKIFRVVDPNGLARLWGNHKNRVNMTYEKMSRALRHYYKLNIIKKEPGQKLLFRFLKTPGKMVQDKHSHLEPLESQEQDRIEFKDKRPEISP
# Method in brief: as §1
# [16] = biological target: T11, ELF5 (Homo sapiens, UniProt Q9UKW6-2 1-255); details: protein: recombinant; tags: N-terminal GST; dsDNA, one strand shown
# T11 sequence: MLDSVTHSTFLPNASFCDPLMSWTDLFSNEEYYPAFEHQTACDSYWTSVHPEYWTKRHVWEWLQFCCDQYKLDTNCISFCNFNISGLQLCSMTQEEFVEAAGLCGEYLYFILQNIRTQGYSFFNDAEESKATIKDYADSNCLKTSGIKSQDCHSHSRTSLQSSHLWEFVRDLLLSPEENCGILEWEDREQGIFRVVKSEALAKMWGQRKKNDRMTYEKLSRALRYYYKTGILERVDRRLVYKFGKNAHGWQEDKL
# Method in brief: as §1
# [17] = biological target: T12, ETV3 (Homo sapiens, UniProt P41162-2 1-143); details: protein: recombinant; tags: N-terminal GST; dsDNA, one strand shown
# T12 sequence: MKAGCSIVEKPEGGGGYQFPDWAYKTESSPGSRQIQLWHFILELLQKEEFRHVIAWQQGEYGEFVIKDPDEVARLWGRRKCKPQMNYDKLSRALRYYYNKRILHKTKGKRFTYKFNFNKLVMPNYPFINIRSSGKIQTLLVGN
# Method in brief: as §1
# [18] = biological target: ETV6 (Homo sapiens, UniProt P41212 1-452); details: protein: recombinant; tags: N-terminal GST; dsDNA, one strand shown
# Sequence of ETV6 (P41212 whole entry): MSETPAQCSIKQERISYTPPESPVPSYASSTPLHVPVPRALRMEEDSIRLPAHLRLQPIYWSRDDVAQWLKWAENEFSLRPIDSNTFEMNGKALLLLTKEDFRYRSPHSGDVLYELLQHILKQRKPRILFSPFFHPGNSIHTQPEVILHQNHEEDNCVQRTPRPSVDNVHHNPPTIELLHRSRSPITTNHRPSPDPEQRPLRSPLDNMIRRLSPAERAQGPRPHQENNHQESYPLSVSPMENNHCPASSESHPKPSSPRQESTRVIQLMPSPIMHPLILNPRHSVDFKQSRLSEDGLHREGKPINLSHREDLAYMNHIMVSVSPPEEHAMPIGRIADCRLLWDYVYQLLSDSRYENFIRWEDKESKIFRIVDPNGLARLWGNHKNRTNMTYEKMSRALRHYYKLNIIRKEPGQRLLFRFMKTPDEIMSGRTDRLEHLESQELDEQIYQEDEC
# Method in brief: as §1
sequence,measurement,setting,value
TCACCA,binding signal,[1],"1.16 fold enrichment (6-mer frequency, TF over GST control)"
same,binding signal,[2],"1.12 fold enrichment (6-mer frequency, TF over GST control)"
same,binding signal,[3],"1.01 fold enrichment (6-mer frequency, TF over GST control)"
same,binding signal,[4],"1.19 fold enrichment (6-mer frequency, TF over GST control)"
same,binding signal,[5],"1.25 fold enrichment (6-mer frequency, TF over GST control)"
same,binding signal,[6],"1.21 fold enrichment (6-mer frequency, TF over GST control)"
same,binding signal,[7],"1.32 fold enrichment (6-mer frequency, TF over GST control)"
same,binding signal,[8],"1.39 fold enrichment (6-mer frequency, TF over GST control)"
same,binding signal,[9],"1.04 fold enrichment (6-mer frequency, TF over GST control)"
same,binding signal,[10],"1.13 fold enrichment (6-mer frequency, TF over GST control)"
same,binding signal,[11],"1.12 fold enrichment (6-mer frequency, TF over GST control)"
same,binding signal,[12],"1.16 fold enrichment (6-mer frequency, TF over GST control)"
same,binding signal,[13],"1.08 fold enrichment (6-mer frequency, TF over GST control)"
same,binding signal,[14],"1.13 fold enrichment (6-mer frequency, TF over GST control)"
same,binding signal,[15],"1.04 fold enrichment (6-mer frequency, TF over GST control)"
same,binding signal,[16],"1.07 fold enrichment (6-mer frequency, TF over GST control)"
same,binding signal,[17],"1.19 fold enrichment (6-mer frequency, TF over GST control)"
same,binding signal,[18],"1.08 fold enrichment (6-mer frequency, TF over GST control)"
